NTR1 ag: NTR1 (human) agonism | NTR1-U2OS beta-arrestin-GFP spot imaging, agonist mode | activation, % at 20 µM | P30989 | AID 493036 | hit rate 0.17% among 330,000;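 active = activation at or above 40% of the spot to cytoplasm intensity ratio, with at least 20 cells analyzed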
Target sequence (P30989 whole entry, looked up): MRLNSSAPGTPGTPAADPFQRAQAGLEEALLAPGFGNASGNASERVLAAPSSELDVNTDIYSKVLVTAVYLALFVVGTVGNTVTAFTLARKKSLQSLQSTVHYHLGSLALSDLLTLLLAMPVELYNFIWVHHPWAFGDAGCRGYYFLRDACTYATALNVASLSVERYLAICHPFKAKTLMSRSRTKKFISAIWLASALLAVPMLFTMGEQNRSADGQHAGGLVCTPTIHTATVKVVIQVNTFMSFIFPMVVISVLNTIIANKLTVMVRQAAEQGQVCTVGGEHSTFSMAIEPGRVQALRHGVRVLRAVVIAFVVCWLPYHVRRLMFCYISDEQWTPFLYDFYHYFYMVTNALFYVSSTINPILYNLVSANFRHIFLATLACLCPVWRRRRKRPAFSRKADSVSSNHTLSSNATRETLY
ANO1 block: mouse TMEM16A channel inhibition, primary screen; Q8BHY3; HEK293 TMEM16A/YFP iodide influx fluorescence, ionomycin; normalized B-score (activity score, 25-100; higher = stronger inhibition) at 10 µM; hit rate 1.2% among 310,000; AID 588511;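 active = ratio plate-corrected score three or more library SD toward inhibition, starting fluorescence score within five deviations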;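 also: score derived from kinetic fluorescence span divided by baseline fluorescence per well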
MEKK2mut PB1 HTS: signal of MEK5 binding to mutant human MEKK2 PB1 domain; hit rate 0.35% among 290,000; bead flow cytometry, Alexa488-MEK5 binding to MEKK2 mutant; percent response, % at 10 µM; in the data active = percent response above about 24%, passing the limit was not always enough
ANO1 activ: activates or potentiates the mouse TMEM16A chloride channel. Q8BHY3. HEK293 TMEM16A/YFP-H148Q/I152L, iodide quench fluorescence; active compounds read low. B-score at 10 µM. hit rate 0.3% among 340,000. AID 623877;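 active = fluorescence-ratio B-score plate-corrected deviation score at least 3 library SD below zero, with starting fluorescence score within 5 deviations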;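 also: channel opened by trigger with iodide after compound preincubation; score built on the fluorescence ratio of max minus min over baseline; more negative score means more quench and so TMEM16A activation or potentiation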
MEKK2 WT-MEK5: raises or lowers MEK5 binding to wildtype human MEKK2 PB1 domain; hit rate 1.1% among 290,000; binding response (% of control), % at 10 µM; bead flow cytometry, Alexa488-MEK5 binding to MEKK2 WT; actives lie on both sides; in the data active = binding response below about 67% or above about 130%
MEKK3 PB1 HTS: raises or lowers MEK5 binding to the human MEKK3 PB1 domain; hit rate 1.4% among 290,000; binding response (% of control), % at 10 µM; bead-based flow cytometry, Alexa488-MEK5 binding to MEKK3; actives lie on both sides; 0 = blocked by unlabeled MEK5, 100 = vehicle;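 active = binding response more than 3 SD above or below the average of its plate-row segment, actives on both sides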;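 also: Alexa488 bead fluorescence after subtracting the streptavidin-only scavenger bead signal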
MEKK2wt confirm: raises or lowers MEK5 binding to wildtype human MEKK2, retest; shares compounds with MEKK3 PB1 HTS; bead flow cytometry, Alexa488-MEK5 binding to MEKK2 WT; actives lie on both sides; binding response (% of control), % at 10 µM; hit rate 2.4% among 5,900; AID 1892; in the data active = binding response below about 16% or above about 210%; inactive = in between
MEKK2mut confirm: signal of MEK5 binding to mutant human MEKK2, retest | shares compounds with MEKK3 PB1 HTS | percent response, % at 10 µM | AID 1893 | hit rate 2% among 5,900 | bead flow cytometry, Alexa488-MEK5 binding to MEKK2 mutant; in the data active = percent response mostly above about 71%, no sharp cut-off; inactive = mostly below about 38%;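 also: higher means compound restores mutant binding toward wildtype level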
MEKK3-MEK5 inh: MEKK3-MEK5 PB1 inhibition, single concentration confirmation; shares compounds with MEKK3 PB1 HTS; bead flow cytometry, Alexa488-MEK5 binding to MEKK3; active compounds read low; binding response (% of control), % at 10 µM; hit rate 1.8% among 5,900; AID 1894;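 active = binding response below 72% of control, or above a set upper limit, though filed actives all read lower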;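 also: lower values mean stronger disruption of MEK5 binding to MEKK3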
Numbers stand for hits; i = inactive; nt = no result given; [ ] = dose if it differs, or a comment. In the library only some 3.4% were active in any assay of this set; here they are far more common.

SMILES	NTR1 ag	ANO1 block	MEKK2mut PB1 HTS	ANO1 activ	MEKK2 WT-MEK5	MEKK3 PB1 HTS	MEKK2wt confirm	MEKK2mut confirm	MEKK3-MEK5 inh
Cc1cccc(C)c1NC(=O)C(=O)NCCCN1CCOCC1	i	i	i	i	i	61[inhibitor]	i	i	i
C[C@@H]1CC=C[C@H]2[C@H]1C(=O)N(Cc1ccccc1)[C@H]2c1ccc(F)c(-c2ccc(N(C)C)cc2)c1	i	i	i	i	54.0[inhibitor]	66.0[inhibitor]	i	i	i
COc1ccc(CNC(=O)COC(=O)C(CCSC)NC(=O)c2ccco2)cc1OC (centres undefined)	i	nt	nt	i	nt	nt	nt	nt	nt
CCNC(=S)N(CCc1c(C)[nH]c2ccc(C)cc12)Cc1cccnc1	i	i	i	i	i	i	nt	nt	nt
O=C(CCCc1ccccc1)NCCc1ccc(F)cc1	i	i	i	i	i	i	nt	nt	nt
COc1cccc(OC)c1C(=O)NC(=S)Nc1ccc2c(c1)OCCO2	i	i	i	i	i	141	i	i	i
CC(=O)Nc1ccc(OCC(O)CN2C(C)(C)CC(O)CC2(C)C)cc1 (centres undefined)	i	i	i	i	i	74[inhibitor]	i	i	i
O=C(NCCCN1CCOCC1)C(=O)N/N=C/c1ccccc1	i	i	i	i	i	157	i	i	i
O=C(NC(=S)Nc1ccc2c(c1)OCCO2)c1ccccc1	i	i	i	i	i	i	nt	nt	nt
CC(C)c1ccc(NC(=S)NC2CCN(Cc3ccccc3)CC2)cc1	i	i	i	i	i	i	nt	nt	nt
CC1(C)Cc2c(sc(NC(=O)C(=O)N3CCCCC3)c2C(N)=O)CO1	i	i	i	i	i	i	nt	nt	nt
C=CCc1c(C)nc2c(-c3ccccc3)cnn2c1N1CCOCC1	nt	i	i	i	i	i	nt	nt	nt
O=C(O)CNC(=S)NCc1ccccc1	i	i	i	i	i	i	nt	nt	nt
COc1cc(C2NC(=S)NC3=C2CCc2ccccc23)cc(OC)c1OC (centres undefined)	i	i	i	i	i	142	i	i	i
CCN(C(=O)COc1ccc(C(C)=O)cc1)c1cccc2ccccc12	i	nt	nt	i	nt	nt	nt	nt	nt
Cc1ccc(NC(=O)CCc2ccc(S(=O)(=O)N3CCOCC3)cc2)c(Cl)c1	i	nt	nt	i	nt	nt	nt	nt	nt
CC(C)Nc1nc(NC(C)C)nc(Oc2ccc(/C=N/O)cc2)n1	i	i	i	i	i	124.0	i	i	i
CSc1nc(Cl)cc(N(CCO)CCO)n1	i	i	25	i	i	i	i	i	i
NC(N)=N/N=C/c1ccc(Cl)cc1Cl	i	i	i	i	155.0	129.0	i	i	i
Cc1cc(C(=O)OC(C(=O)Nc2ccc(C)c(Cl)c2)c2ccccc2)c(C)o1 (centres undefined)	nt	i	i	i	147.0	i	i	i	i
C#CCOCCOCCOCCNc1nc(N2CCN(C(=O)Cn3cc(CCO)nn3)CC2)nc(N2CCN(C(=O)Cn3cc(CCCCN)nn3)CC2)n1	nt	nt	nt	i	nt	nt	nt	nt	nt
CCCCCCOC(=O)C(C#N)c1nc2ccccc2nc1N1CCN(CC)CC1 (centres undefined)	i	i	i	i	158	i	i	i	i
O=C(COc1ccccc1)NCC1(N2CCCCC2)CCCCC1	i	i	i	i	147	i	i	i	i
Cc1ccc(F)cc1CNC(=O)c1cc(COc2ccc3ncccc3c2)on1	i	i	i	i	i	i	nt	nt	nt
COc1ccc(C2c3c(ncn(Cc4ccco4)c3=N)Oc3ccc4ccccc4c32)cc1 (centres undefined)	i	i	56	i	185	i	i	i	i
N#CCCNC(=O)Cn1c(COc2ccc(Cl)cc2)nc2ccccc21	i	i	i	i	i	143	i	i	i
CN(C)CCNC(=O)c1sc2nc(-c3ccccc3)cc(C(F)(F)F)c2c1N	i	i	i	i	158	i	i	i	i
